Inconclusive results are not listed. Where a call stands in place of a potency, no number is given. Activity calls are given as the source filed them. Calls follow the shape of the dose curve; as a rule, active = well fitted inhibition curve with a large enough effect; inconclusive = small, poorly fitted or top-dose-only effect; inactive = no such curve, though single readings can be large or run the other way. Where a SMILES comes first, the peptide text is derived from it. [ ]: non-standard residue; d: D form. PhLac = O=C(O)[CH](O)Cc1ccccc1; NMeV = CN[CH](C(=O)O)C(C)C
Potency is read from the fitted curve at half-maximal effect.

This assay can be described thus: Primary fluorescence-based thiol-reactive (MSTI) qHTS assay for identification of artifact compounds. (AID 1845221). Also: nearly all actives have a fitted effect of over 65% in size. The conditions noted are these: MSTI thiol-reactivity probe, 1 h; series mostly up to 53.8 µM. The procedure, abridged:
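MSTI probe at 4 uM final in 2% DMSO/PBS pH 7.4; compounds, 1 h at room temperature in dark. Fluorescence Ex/Em 525/598 nm, normalised to Acetyl-MSTI and MSTI, fitted to 4-parameter Hill.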
Turning to `CCCCS(=O)(=O)Nc1ncnc(OCCOc2ncc(Br)cn2)c1-c1ccc(Br)cc1`, the Potency result was “inactive”.

In the case of `CC(=O)[C@@H]1CC[C@]2(C(=O)O)CC[C@]3(C)C(CCC4[C@@]5(C)CC[C@H](O)C(C)(C)C5CC[C@]43C)C12` (stereo partly specified), the Potency result was “inactive”.

Consider `C=C1[C@H]2CC[C@]3(O)[C@@](CC[C@@H]4[C@](C)(C(=O)O)CCC[C@]43C)(C2)[C@H]1OC(=O)/C(C)=C\C`, for which the Potency entry was “inactive”.

Turning to `O=C(O[C@H]1[C@@H]2C[C@@H]3OC[C@@](O)([C@H]2[C@H](O[C@@H]2O[C@H](CO)[C@@H](O)[C@H](O)[C@H]2O)O3)[C@@H]1O)c1ccccc1`, the Potency was 5.19 µM (active).

`CC1NC(=O)C(Cc2c[nH]c3ccccc23)NC1=O` (stereo unspecified): the Potency entry was “inactive”.

Regarding `O=C(C1CC1)N1CC[C@@H](Cc2n[nH]c(=O)n2-c2ccc(-c3ccc4occc4c3)cc2)C1`, the Potency entry was “inactive”.

Take `O=C(O)c1cnn(-c2nc3cc(OC(F)(F)F)c(Cl)cc3[nH]2)c1`: the Potency entry was “inactive”.

Take `CC1=CC(=O)CC(C)(C)C1CCC(C)OC1OC(COC(=O)c2cc(O)c(O)c(O)c2)C(O)C(O)C1O` (stereo unspecified): the Potency is 1.16 µM (active).

In the case of `C[C@H]1[C@H](C)CC[C@]2(C(=O)O)CC[C@]3(C)C(=CC[C@@H]4[C@@]5(C)C[C@@H](O)[C@H](O)[C@@](C)(CO)[C@@H]5CC[C@]43C)[C@H]12`, the Potency entry is “inactive”.

Regarding `C=CC(C)(C)C12CC3C(=O)NC(Cc4cnc[nH]4)C(=O)N3C1Nc1ccccc12` (stereo unspecified), the Potency entry was “inactive”.

Turning to `CC(C)C(C(=O)N1CCCC1C(=O)O)N(C)C(=O)C(O)Cc1ccccc1` (stereo unspecified) (H-[PhLac]-[NMeV]-Pro-OH; configuration not given here), the Potency entry was “inactive”.

The values are drawn from PubChem BioAssay (NCATS).
